Test results from PubChem BioAssay.
Activity calls are given as the source filed them. Unless noted, the rule behind the calls is not given here.

Legend:
[1] = resazurin metabolic signal in HepG2 cells – cell-based, resazurin fluorescence, 24 h, PK04 Diversity Set, profiling panel (AID 1172); details: HepG2 viability, higher = more signal
[2] = budding yeast growth changes without added modifier – OD600, strain BY4716, 24 h, basal condition, primary screen (AID 1173); details: S. cerevisiae BY4716 growth, OD600, 24 h; higher = more signal, called active from +8 up or from −8 down
[3] = viability profiling in MM1S myeloma cells – cell-based, resazurin fluorescence, basal, 24 h, PK04 Diversity Set, profiling panel (AID 1174); details: higher = more signal, called active from +8 up or from −8 down;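 note: MM1S multiple myeloma cell line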
[4] = target: Dihydroorotate dehydrogenase (quinone), mitochondrial (Plasmodium falciparum (isolate 3D7)) (UniProt Q08210); test: inhibition of P. falciparum DHODH – biochemical, C-terminal His tag, absorbance 600 nm, primary screen (AID 1175); details: PfDHODH enzyme, DCIP absorbance 600 nm; higher = more signal, called active from +8 up or from −8 down;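 note: recombinant parasite enzyme with a five histidine tag at its C terminus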
[5] = inhibition of PAO1 biofilm formation – strain PAO1, LB-PBS medium, absorbance 600 nm, primary screen (AID 1176); details: P. aeruginosa PAO1 growth/biofilm, A600, 12 h; higher = more signal
[6] = growth modulation of vineyard yeast isolate – strain RM11-1a, OD600, basal, 24 h, primary screen (AID 1177);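 note: cultures grown under basal conditions with no added stressor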; details: S. cerevisiae RM11-1a growth, OD600, 24 h; higher = more signal, called active from +8 up or from −8 down
[7] = growth of efflux-deficient E. coli DRC39 – strain DRC39, OD650, 24 h, E. coli filamentation inducers, primary screen (AID 1178);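 note: growth measured as culture turbidity by optical density at 650 nm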; details: E. coli DRC39 acrAB, higher = more signal, called active from +8 up or from −8 down
[8] = growth of efflux-deficient E. coli DRC39 – strain DRC39, OD650, 48 h, E. coli filamentation inducers, primary screen (AID 1179);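 note: screen aims at cell division blockers that make cells filament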; details: E. coli DRC39 delta-acrAB growth, higher = more signal, called active from +8 up or from −8 down
[9] = viability profiling in RPMI8226 myeloma cells – cell-based, resazurin fluorescence, basal, 24 h, PK04 Diversity Set, profiling panel (AID 1180); details: higher = more signal;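 note: RPMI8826 multiple myeloma cell line at 5000 cells per well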
[10] = target: E3 ubiquitin-protein ligase XIAP (Homo sapiens) (UniProt P98170); test: small molecules binding XIAP protein – biophysical, small-molecule microarray, fluorescence 635 nm, primary screen (AID 1181); details: higher = more signal;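 note: score merges 667 nm emission and signal to noise over triplicate slides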
[11] = system: XIP peptide (Xip251-270) binding; test: XIP fragment 251-270 binding compounds – biochemical, small-molecule microarray, fluorescence 635/667 nm, 0.1 µg/mL protein, primary screen (AID 1182); details: fluorescent protein binding, 635 nm, higher = more signal, called active from +8 up or from −8 down
XIP peptide (Xip251-270) = test: compounds binding XIP fragment 251-270 – biochemical, small-molecule microarray, fluorescence 635/667 nm, 0.5 µg/mL protein, primary screen (AID 1183); details: fluorescence 635 nm, higher = more signal
[12] = blood-stage malaria parasite viability loss – strain 3D7, DAPI fluorescence, 100 nL, primary screen (AID 1184);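 note: parasites grown inside human red blood cells in medium with human serum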; details: P. falciparum 3D7 growth, 3 d, higher = more signal
[13] = target: Homeobox protein Hox-A13 (Mus musculus) (UniProt Q62424); test: disruptors of Hoxa13 oligonucleotide interaction – biochemical, fluorescence polarization, labeled oligonucleotide, primary screen (AID 1185); details: Hoxa13:DNA binding, 15 min, higher = more signal, called active from +8 up or from −8 down
[14] = blockers of DNA damage checkpoint Chk1 activation – imaging, HeLa, hydroxyurea, phospho-Chk1 antibody, percent positive cells, primary screen (AID 1186); details: hydroxyurea-induced phospho-Chk1 immunofluorescence imaging, higher = more signal
[15] = blockers of DNA damage checkpoint Chk1 activation – imaging, HeLa, hydroxyurea, phospho-Chk1 nuclear intensity, primary screen (AID 1187); details: hydroxyurea-induced phospho-Chk1 immunofluorescence imaging, higher = more signal

Dihydroorotate dehydrogenase (quinone), mitochondrial (Plasmodium falciparum (isolate 3D7)), sequence (Q08210 whole entry, looked up): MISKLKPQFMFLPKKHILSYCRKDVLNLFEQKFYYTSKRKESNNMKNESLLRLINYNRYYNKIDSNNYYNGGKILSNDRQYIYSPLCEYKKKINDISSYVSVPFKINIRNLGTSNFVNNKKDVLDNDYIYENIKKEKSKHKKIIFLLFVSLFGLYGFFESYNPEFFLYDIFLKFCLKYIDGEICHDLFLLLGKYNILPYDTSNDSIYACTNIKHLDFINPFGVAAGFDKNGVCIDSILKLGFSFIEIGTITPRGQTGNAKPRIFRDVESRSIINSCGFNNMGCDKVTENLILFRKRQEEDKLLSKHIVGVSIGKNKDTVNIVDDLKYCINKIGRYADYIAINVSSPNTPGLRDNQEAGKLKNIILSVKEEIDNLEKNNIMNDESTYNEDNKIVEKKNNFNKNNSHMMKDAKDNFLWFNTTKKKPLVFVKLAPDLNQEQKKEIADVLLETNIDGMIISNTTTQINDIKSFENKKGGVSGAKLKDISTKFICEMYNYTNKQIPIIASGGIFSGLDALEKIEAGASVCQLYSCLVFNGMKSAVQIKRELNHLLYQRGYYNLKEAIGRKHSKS
E3 ubiquitin-protein ligase XIAP (Homo sapiens), sequence (P98170 whole entry, looked up, the tested form may be a part): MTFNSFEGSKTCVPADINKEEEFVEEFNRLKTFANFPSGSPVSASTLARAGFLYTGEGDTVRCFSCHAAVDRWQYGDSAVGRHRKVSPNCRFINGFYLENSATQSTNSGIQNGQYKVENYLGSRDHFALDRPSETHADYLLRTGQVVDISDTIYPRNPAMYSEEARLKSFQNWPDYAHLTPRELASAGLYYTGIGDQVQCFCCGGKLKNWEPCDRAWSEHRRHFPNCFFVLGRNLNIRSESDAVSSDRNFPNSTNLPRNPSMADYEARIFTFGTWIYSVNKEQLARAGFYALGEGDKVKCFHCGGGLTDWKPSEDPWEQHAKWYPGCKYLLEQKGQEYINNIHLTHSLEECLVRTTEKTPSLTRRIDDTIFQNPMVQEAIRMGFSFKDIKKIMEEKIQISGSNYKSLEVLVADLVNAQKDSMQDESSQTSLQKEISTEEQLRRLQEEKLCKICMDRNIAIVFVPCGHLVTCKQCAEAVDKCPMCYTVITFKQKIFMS
Homeobox protein Hox-A13 (Mus musculus), sequence (Q62424 whole entry, looked up): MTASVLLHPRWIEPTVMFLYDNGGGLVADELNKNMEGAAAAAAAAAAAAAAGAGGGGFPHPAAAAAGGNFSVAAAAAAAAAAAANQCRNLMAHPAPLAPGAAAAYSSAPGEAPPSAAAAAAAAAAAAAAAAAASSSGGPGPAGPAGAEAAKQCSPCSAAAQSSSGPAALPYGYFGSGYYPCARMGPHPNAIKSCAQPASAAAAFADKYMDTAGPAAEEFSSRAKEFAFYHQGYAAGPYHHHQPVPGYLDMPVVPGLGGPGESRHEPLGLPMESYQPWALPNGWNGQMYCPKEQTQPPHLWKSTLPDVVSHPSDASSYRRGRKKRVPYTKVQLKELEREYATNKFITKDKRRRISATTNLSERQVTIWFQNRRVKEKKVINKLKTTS

Row | Structure (SMILES) | z-score [1] | z-score [2] | z-score [3] | composite z-score [4] | z-score [5] | z-score [6] | z-score [7] | z-score [8] | z-score [9] | composite z-score [10] | composite z-score [11] | composite z-score (XIP peptide (Xip251-270)) | z-score [12] | z-score [13] | z-score [14] | z-score [15]
1 | COCCCNC(=O)[C@@]1(CCS(=O)(=O)c2ccccc2)N=C(c2ccc(OCCCO)cc2)O[C@H]1c1ccccc1 | 1.62 | -0.44 (inactive) | 0.745 (inactive) | 0.514 (inactive) | 0.0963 (inactive) | -0.287 (inactive) | 1.34 (inactive) | 0.953 (inactive) | 0.806 | 0.14 | 1.3 (inactive) | 0.875 | -1.62 | -6.18 (inactive) | -0.213 (inactive) | -0.2 (inactive)
2 | C/C=C\[C@@H](NCc1ccccc1Br)[C@@H](O)Cc1ccccc1 | -0.391 | -9.3 (active) | -0.393 (inactive) | -2.11 (inactive) | -1.61 (inactive) | -0.572 (inactive) | -0.179 (inactive) | -1.18 (inactive) | -0.645 | 0.0785 | -0.0971 (inactive) | 0.0819 | -1.64 | -1.47 (inactive) | 0.0731 (inactive) | 0.35 (inactive)
3 | CC(C)NC(=O)[C@@]1(C)c2ccccc2C(=O)N(Cc2cc(F)cc(C(F)(F)F)c2)[C@H]1c1ccc(CO)cc1 | -0.0499 | 0.118 (inactive) | 0.0847 (inactive) | 0.0724 (inactive) | 0.897 (inactive) | -0.0826 (inactive) | -0.0821 (inactive) | -0.043 (inactive) | -0.744 | -0.157 | 1.06 (inactive) | 0.863 | 0.281 | -3.73 (inactive) | 0.0123 (inactive) | -0.37 (inactive)
4 | CCCCC(=C=CC[C@H](O)c1ccccc1OCCO)C[C@H](O)COCc1ccccc1 | -0.325 | -1.18 (inactive) | -0.505 (inactive) | -2.89 (inactive) | 0.637 (inactive) | -0.0076 (inactive) | 0.156 (inactive) | 0.0347 (inactive) | -0.276 | -0.0062 | 1.03 (inactive) | -0.765 | -1.21 | -4.61 (inactive) | -0.15 (inactive) | 0.18 (inactive)
5 | N#Cc1ccc(NN2C(C(O)c3cc(C(F)(F)F)cc(C(F)(F)F)c3)C=CC3C(=O)N(c4ccccc4)C(=O)C32)cc1 (stereo not given) | -1.75 | -0.102 (inactive) | -0.758 (inactive) | 0.678 (inactive) | 1.14 (inactive) | -0.0165 (inactive) | -1.55 (inactive) | -0.56 (inactive) | -0.409 | 0.0239 | 1.67 (inactive) | 0.479 | -0.496 | -1.5 (inactive) | 0.245 (inactive) | -0.0521 (inactive)
6 | COC(=O)[C@H]1COC(c2ccc(OCCCO)cc2)=N1 | -0.652 | -0.928 (inactive) | 0.107 (inactive) | 0.335 (inactive) | 0.149 (inactive) | -0.286 (inactive) | 0.057 (inactive) | -0.645 (inactive) | 0.492 | -0.103 | 0.239 (inactive) | 0.871 | -0.264 | -3.56 (inactive) | 0.101 (inactive) | -0.388 (inactive)
7 | COc1ccccc1CN1C(=O)c2ccccc2[C@@]2(Cc3ccccc3N(C(C)C)C2=O)[C@@H]1c1ccc(CO)cc1 | -0.643 | 0.439 (inactive) | -0.647 (inactive) | -3.28 (inactive) | 0.376 (inactive) | -1.56 (inactive) | 0.549 (inactive) | 1.14 (inactive) | -0.457 | 0.161 | 0.496 (inactive) | 0.854 | 0.559 | -0.215 (inactive) | -0.014 (inactive) | 0.36 (inactive)
8 | CC(C)[Si]1(C(C)C)O[C@@H](c2ccccc2)c2cc(C3CC3)nc(-c3ccccc3)c21 | 0.972 | 0.0055 (inactive) | 0.656 (inactive) | 0.45 (inactive) | 0.632 (inactive) | -0.403 (inactive) | -0.281 (inactive) | -0.785 (inactive) | 0.21 | 0.0785 | -0.431 (inactive) | 0.555 | 0.0193 | -1.21 (inactive) | -0.652 (inactive) | -0.694 (inactive)
9 | COCCCNC(=O)[C@@]1(C)c2ccccc2C(=O)N(Cc2ccc(OC(F)(F)F)cc2)[C@H]1c1ccc(CO)cc1 | -0.576 | -0.0763 (inactive) | -0.741 (inactive) | -0.617 (inactive) | 0.431 (inactive) | -0.419 (inactive) | 0.434 (inactive) | 1.17 (inactive) | -0.661 | -0.148 | 0.111 (inactive) | 0.187 | -0.313 | -2.89 (inactive) | -0.143 (inactive) | -0.339 (inactive)
10 | CC(C)(C)OC(=O)CC[C@]1(C(=O)NCc2ccccc2)N=C(c2ccc(OCCCO)cc2)O[C@H]1c1ccccc1 | 0.461 | 0.69 (inactive) | -0.768 (inactive) | 0.218 (inactive) | 0.469 (inactive) | 0.543 (inactive) | 0.732 (inactive) | 0.03 (inactive) | -0.135 | -0.16 | 0.124 (inactive) | 0.846 | -1.58 | -6.62 (inactive) | -0.179 (inactive) | -0.062 (inactive)
